Laboratory results as given in PubChem BioAssay AID1159580 (chemical genetic matrix, 2015).
Out of some 5,500 compounds screened, about 2,000 (36%) were called active. About 18% were inconclusive and are not listed. Cut-off read from the data, not from the text of the source: active = normalized growth mostly below about 0.91 (no sharp cut-off); inconclusive = no clear call, values can overlap the other calls; inactive = mostly above about 0.92. The list shows a part of the results.

Assay: chemical genetic growth profiling, strain panel (AID 1159580);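 note: tested at 20 µM; growth read once vehicle control cultures reached saturation at 30 °C; 1 = growth at the plate median or of vehicle wells; lower values mean less growth of the strain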
Details: S. cerevisiae deletion strains, growth OD

Measured: normalized growth

CC(=O)NCCCS(=O)(=O)O
inactive: locus YAL021C, strain ccr4, stronger effect = lower value 0.994 | locus YAL026C, strain drs2, stronger effect = lower value 1.02 | locus YAL030W, strain snc1, stronger effect = lower value 1.01 | locus YBL061C, strain skt5, stronger effect = lower value 1.01 | locus YBR009C, strain hhf1, stronger effect = lower value 1.02 | locus YBR023C, strain chs3, stronger effect = lower value 1.02 | locus YBR171W, strain sec66, stronger effect = lower value 1.03 | locus YBR231C, strain swc5, stronger effect = lower value 1.02 | locus YBR279W, strain paf1, stronger effect = lower value 1.02 | locus YCL011C, strain gbp2, stronger effect = lower value 1.01 | locus YCL016C, strain dcc1, stronger effect = lower value 1.02 | locus YCL061C, strain MRC1, stronger effect = lower value 1.02 | locus YCL069W, strain vba3, stronger effect = lower value 1.01 | locus YCR088W, strain abp1, stronger effect = lower value 1.01 | locus YDL005C, strain med2, stronger effect = lower value 1.01 | locus YDL040C, strain nat1, stronger effect = lower value 1.02 | locus YDR001C, strain nth1, stronger effect = lower value 1.01 | locus YDR069C, strain doa4, stronger effect = lower value 1.01 | locus YDR137W, strain rgp1, stronger effect = lower value 1.03 | locus YDR159W, strain sac3, stronger effect = lower value 1.01 | locus YDR195W, strain ref2 1.02 | locus YDR297W, strain sur2, stronger effect = lower value 1.01 | locus YDR334W, strain swr1, stronger effect = lower value 1.01 | locus YDR335W, strain msn5, stronger effect = lower value 1.01 | locus YDR392W, strain spt3, stronger effect = lower value 0.984 | locus YEL003W, strain gim4, stronger effect = lower value 1.01 | locus YEL037C, strain rad23, stronger effect = lower value 1.01 | locus YEL061C, strain CIN8 (second series), stronger effect = lower value 1 | locus YER015W, strain faa2, stronger effect = lower value 1.01 | locus YER016W, strain bim1, stronger effect = lower value 1.02 | locus YER111C, strain swi4, stronger effect = lower value 1.02 | locus YER155C, strain BEM2 (second series), stronger effect = lower value 1.04 | locus YFR010W, strain ubp6, stronger effect = lower value 1.01 | locus YGL167C, strain pmr1, stronger effect = lower value 1.01 | locus YGL173C, strain kem1, stronger effect = lower value 1.02 | locus YGL227W, strain vid30, stronger effect = lower value 1.02 | locus YGL240W, strain doc1, stronger effect = lower value 1.02 | locus YGL253W, strain hxk2, stronger effect = lower value 1.01 | locus YHR013C, strain ard1, stronger effect = lower value 1.05 | locus YHR027C, strain rpn1, stronger effect = lower value 1.01 | locus YHR030C, strain SLT2, stronger effect = lower value 1.03 | locus YHR079C, strain IRE1, stronger effect = lower value 1.04 | locus YHR142W, strain chs7, stronger effect = lower value 1.01 | locus YJL092W, strain hpr5, stronger effect = lower value 1.01 | locus YJL095W, strain BCK1 (second series), stronger effect = lower value 1.01 | locus YJL095W, strain BCK1, stronger effect = lower value 1.01 | locus YJL115W, strain asf1, stronger effect = lower value 1.01 | locus YJL129C, strain trk1, stronger effect = lower value 1.01 | locus YJL154C, strain vps35, stronger effect = lower value 1.01 | locus YJL164C, strain tpk1, stronger effect = lower value 1 | locus YJL166W, strain qcr8, stronger effect = lower value 1.02 | locus YJL187C, strain SWE1, stronger effect = lower value 1.01 | locus YJR066W, strain TOR1, stronger effect = lower value 0.989 | locus YKL160W, strain elf1, stronger effect = lower value 1.02 | locus YKR026C, strain gcn3, stronger effect = lower value 0.993 | locus YKR091W, strain srl3, stronger effect = lower value 1.02 | locus YLL001W, strain dnm1, stronger effect = lower value 1.02 | locus YLL026W, stronger effect = lower value 1.02 | locus YLL041C, strain sdh2, stronger effect = lower value 1.01 | locus YLR027C, strain aat2, stronger effect = lower value 1.02 | locus YLR113W, strain HOG1, stronger effect = lower value 0.97 | locus YLR221C, strain rsa3, stronger effect = lower value 1.01 | locus YLR258W, strain gsy2, stronger effect = lower value 1.01 | locus YLR262C, strain YPT6 (second series), stronger effect = lower value 1.02 | locus YLR320W, strain mms22, stronger effect = lower value 1.01 | locus YLR342W, strain FKS1, stronger effect = lower value 1.01 | locus YLR357W, strain rsc2, stronger effect = lower value 1.06 | locus YLR370C, strain arc18, stronger effect = lower value 1.01 | locus YLR384C, strain iki3, stronger effect = lower value 1.02 | locus YML120C, strain ndi1, stronger effect = lower value 1.01 | locus YMR058W, strain fet3, stronger effect = lower value 1.02 | locus YMR125W, strain sto1, stronger effect = lower value 1.03 | locus YMR129W, stronger effect = lower value 1 | locus YMR205C, strain PFK2, stronger effect = lower value 1.03 | locus YMR231W, strain pep5, stronger effect = lower value 1.01 | locus YNL071W, strain lat1, stronger effect = lower value 1.02 | locus YNL183C, strain NPR1, stronger effect = lower value 1 | locus YNL209W, strain ssb2, stronger effect = lower value 1.01 | locus YNL248C, strain rpa49, stronger effect = lower value 1.01 | locus YNL322C, strain KRE1 (second series), stronger effect = lower value 1.01 | locus YNR049C, strain mso1, stronger effect = lower value 1.02 | locus YOR001W, strain rrp6, stronger effect = lower value 1.01 | locus YOR070C, strain gyp1, stronger effect = lower value 1.01 | locus YOR080W, strain dia2, stronger effect = lower value 1.01 | locus YOR083W, strain WHI5, stronger effect = lower value 0.998 | locus YOR106W, strain vam3, stronger effect = lower value 1.01 | locus YOR231W, strain MKK1, stronger effect = lower value 1.02 | locus YOR265W, strain rbl2, stronger effect = lower value 1.01 | locus YOR270C, strain vph1, stronger effect = lower value 1.04 | locus YOR290C, strain snf2, stronger effect = lower value 1.01 | locus YPL051W, strain arl3, stronger effect = lower value 1.01 | locus YPL078C, strain atp4, stronger effect = lower value 1.02 | locus YPL106C, strain sse1, stronger effect = lower value 1.02 | locus YPL240C, strain hsp82, stronger effect = lower value 1.01 | locus YPL256C, strain CLN2, stronger effect = lower value 1.02

CCCCCCCCCCCCCCCC(=O)NCCO
active: locus YNL224C, strain SQS1, stronger effect = lower value 0.823
inactive: locus YAL040C, strain CLN3, stronger effect = lower value 1.02 | locus YCL061C, strain MRC1 (second series), stronger effect = lower value 1.01 | locus YDR363W, strain ESC2, stronger effect = lower value 1.02 | locus YER002W, strain NOP16, stronger effect = lower value 1.01 | locus YJR075W, strain HOC1, stronger effect = lower value 1.01 | locus YMR307W, strain GAS1, stronger effect = lower value 1 | locus YNL197C, strain WHI3, stronger effect = lower value 1.03 | locus YOR083W, strain WHI5 (second series), stronger effect = lower value 1.02 | locus YPL055C, strain LGE1, stronger effect = lower value 1.02 | locus YPL241C, strain CIN2, stronger effect = lower value 0.999
